Screening results deposited in PubChem by several laboratories.
A selection: hits, their analogues and other compounds. The true share with any hit is near 2.1%.
PLCg1 inh: PLC-gamma1 enzyme inhibitors, primary screen, biochemical, fluorescence, purified enzyme; fluorogenic substrate; inhibition, % at 12.2 µM; 370,000 tested, 0.84% active
PLCb3 inh: human PLC-beta3 inhibitors, primary screen, biochemical, fluorescence. 1-phosphatidylinositol 4,5-bisphosphate phosphodiesterase beta-3 (Homo sapiens), Q01970. Purified PLC-beta3, fluorogenic substrate. inhibition, % at 12.2 µM. 370,000 tested, 0.18% active. AID 720704, 2013; in the data active = inhibition above about 11%;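 also: 0% = median of compound wells on plate and 100% = full blocker control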
Rce1 inh: yeast Rce1p protease inhibitors, primary screen, biochemical, fluorescence, cell-free homogeneous | CAAX prenyl protease 2 (Saccharomyces cerevisiae (strain ATCC 204508 / S288c)), Q03530 | yeast membranes, quenched prenylated peptide cleavage fluorescence | calls only | 290,000 tested, 0.27% active;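 active = fall in fluorescence gain of 50% or more versus controls, with final raw signal at or below 3038400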;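 also: plate controls were neutral control wells for no effect and wells lacking membranes for full effect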
Target sequence (Q03530 whole entry, looked up): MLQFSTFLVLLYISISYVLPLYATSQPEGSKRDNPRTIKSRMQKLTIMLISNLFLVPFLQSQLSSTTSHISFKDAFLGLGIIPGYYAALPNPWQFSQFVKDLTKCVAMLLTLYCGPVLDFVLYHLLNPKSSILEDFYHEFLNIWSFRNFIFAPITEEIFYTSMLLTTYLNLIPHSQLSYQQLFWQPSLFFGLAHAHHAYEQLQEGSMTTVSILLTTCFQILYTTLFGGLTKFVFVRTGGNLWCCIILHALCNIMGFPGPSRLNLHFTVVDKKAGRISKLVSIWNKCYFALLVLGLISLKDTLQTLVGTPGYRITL
ADAM10 inh: human ADAM10 inhibitors, primary screen, biochemical, QFRET, HTS; 370,000 tested, 0.62% active; recombinant ADAM10, EDANS/DABCYL FRET peptide cleavage, 3 h; inhibition, % at 7 µM; Disintegrin and metalloproteinase domain-containing protein 10 (Homo sapiens), O14672;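 active = inhibition above a per-campaign cutoff equal to the mean of compounds falling between control-based bounds plus 3 SD, cut at about 20% in these data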;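 also: 0% = DMSO wells while the 100% control is not disclosed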
ADAM17 inh: ADAM17 inhibitors, primary screen, biochemical, QFRET; Disintegrin and metalloproteinase domain-containing protein 17 (Homo sapiens), P78536; recombinant ADAM17, EDANS/DABCYL FRET peptide cleavage; inhibition, % at 6.95 µM; 370,000 tested, 0.83% active;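 active = inhibition above the mean of compounds lying between control limits plus 3 SD, set per campaign, cut at about 8.5% in these data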;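 also: 0% = DMSO-only wells as the low control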
PLCg1 ctr: PLC-gamma1 enzyme inhibitors, counter-screen for PLC-beta3 inhibitor project, biochemical, fluorescence; shares compounds with PLCg1 inh; inhibition, % at 12.3 µM; purified PLC-gamma1, fluorogenic substrate; 3,300 tested, 3.1% active
PLCbeta3 conf: PLC-beta3 inhibitor confirmation, biochemical, fluorescence, purified enzyme | shares compounds with PLCg1 inh | fluorogenic substrate fluorescence | inhibition, % at 12.3 µM | 3,300 tested, 1% active | AID 743261, 2014; in the data active = inhibition above about 11%
Numbers without * were called inactive; i = inactive; . = no result given. Rule as the data show it, unless noted: active = inhibition above about 9.5%; inactive = the rest.

SMILES	PLCg1 inh	PLCb3 inh	Rce1 inh	ADAM10 inh	ADAM17 inh	PLCg1 ctr	PLCbeta3 conf
CCc1cc(=O)[nH]c(SCCCF)n1	-1	0	.	-7	-2	.	.
O=C1C(=O)c2ccccc2-c2ccccc21	57*	2	i	-1	1	43*	6
CC1CN=C(NCc2ccccc2Cl)S1 (centres undefined)	8	-1	i	15	1	.	.
CCC(=NCc1ccco1)c1c(O)n(C2CCCCC2)c(=O)[nH]c1=O	1	12*	i	1	3	-2	21*
O=C1C(=O)c2cccc3cccc1c23	-1	0	i	-4	-4	.	.
COC(=O)C1=C(c2cccc(OCc3ccccc3)c2)C[C@@H]2CC[C@H]1N2C(=O)NCCOc1ccccc1	10*	3	.	9	4	0	5
N#CCCn1cc(C(=O)Nc2ccccc2Cl)c(-c2ccc(F)cc2)n1	3	-1	i	10	2	.	.
C[C@]12CCC3C(CC[C@H]4C[C@@H](O)CC[C@]34C)C1C[C@@H](Br)[C@H]2O (some centres undefined)	0	2	.	-8	0	.	.
CCn1ccnc1CN1CCCC(C(=O)c2cccc(C(F)(F)F)c2)C1 (centres undefined)	11*	5	i	4	3	-5	-2
CCN(CC)CCCN=Cc1c(O)n(CCc2ccc(OC)c(OC)c2)c(=O)[nH]c1=O	18*	0	.	8	-5	-2	0
CC1(C)CN=C(NCc2ccccc2Cl)S1	12*	-1	i	-8	1	0	2
CN1CCN(CCOC2c3ccccc3CSc3ccc(Cl)cc32)CC1 (centres undefined)	12*	2	i	7	3	3	3
C=Cn1ccnc1P(=S)(c1ccn(C)c1)c1nccn1C=C	14*	5	i	12	2	-8	-5
C1=CC(Cc2cncs2)c2ccccc21 (centres undefined)	-28	-48	.	-26	-10	.	.
CCNC(=O)[C@H]1O[C@@H](n2cnc3c(N)ncnc32)[C@H](O)[C@@H]1O	1	1	i	5	-4	.	.
CC(C)[C@]12CC(=O)[C@H](C)[C@H]1C2	3	2	.	2	-1	.	.
NC(=O)OCCCc1ccccc1	11*	0	i	0	-5	-7	-2
CCc1ccc(OCC(=O)N2CCN(Cc3ccc4c(c3)OCO4)CC2)cc1	1	-5	i	4	-3	.	.
CCC(=NCc1cccnc1)c1c(O)n(C2CCCCC2)c(=O)[nH]c1=O	-4	-2	i	-14	-4	.	.
CCC1(CCC(C)C)C(=O)NC(=S)NC1=O	2	-2	.	-16	-4	.	.
O=C1NCN(c2ccccc2)C12CCN(C(c1cccc3ccccc13)c1nnnn1C1CCCCC1)CC2 (centres undefined)	12*	3	.	4	8	-1	-3
Nc1ncnc2c1ncn2[C@@H]1O[C@H](COP(=O)(O)CP(=O)(O)O)[C@@H](O)[C@H]1O	73*	1	.	5	3	79*	-2
CN(C=O)CP(=O)(O)CN(C)C=O	13*	13*	i	4	4	-1	-1
O=P(O)(O)C12CC3CC(CC(C3)C1)C2	13*	9	i	7	3	-4	-1
O=C(O)c1[nH]c(=O)[nH]c(=O)c1F	0	-7	i	0	-6	.	.
COc1ccc(CC(=O)N(CCN(C)C)CC2CCCN(Cc3ccccc3F)C2)cc1 (centres undefined)	13*	-1	i	6	8	-1	-2
O=C(CCC(=O)N1CCC2(CC1)OCCO2)Nc1nnc(C2CCCCC2)s1	-2	-7	i	-3	2	.	.
